Screens: PubChem, The Scripps Research Institute Molecular Screening Center
A selection: hits, their analogues and other compounds. The true share with any hit is near 5.7%.
hcDAF12 agonist – H. contortus DAF-12 nuclear receptor activators, primary screen, cell-based, luminescence, HEK293, lit1-tk-luc reporter. HEK293 hcDAF-12 lit1-tk-luc reporter; 0% DMSO, 100% Δ7-dafachronic acid. activation, % at 6.8 µM. 1.4% of 370,000 active. AID 652067, 2013;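 active = activation above the mean of all tested compounds plus 3 SD, cut at about 5.5% in these data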;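 note: 100% = response to 3 µM Δ7-dafachronic acid high control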
AHR act – AHR activators, primary screen, cell-based, luminescence, luciferase reporter, human; Aryl hydrocarbon receptor (Homo sapiens), P35869; AHR-responsive luciferase reporter cells; activation, % at 5 µM; 2.5% of 320,000 active; in the data active = activation above about 47%;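 note: 0% = vehicle wells and 100% = reference agonist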
DAX1 inh-1 – DAX1 (NR0B1) inhibitors, primary screen, cell-based, HEK293, Gal4-DAX1, luciferase luminescence | Nuclear receptor subfamily 0 group B member 1 (Homo sapiens), P51843 | HEK293 Gal4-DAX1 luciferase reporter | inhibition, % at 6.75 µM | 0.99% of 340,000 active | AID 504766, 2011;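 active = inhibition above the mean over all tested compounds plus 3 SD, cut at about 4.2% in these data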;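 note: 0% = DAX1-transfected cells with DMSO and 100% = empty-vector control cells with DMSO; inhibition shows as a rise in luminescence from relieved DAX1 repression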
Target sequence (P51843 207-470 limits assumed): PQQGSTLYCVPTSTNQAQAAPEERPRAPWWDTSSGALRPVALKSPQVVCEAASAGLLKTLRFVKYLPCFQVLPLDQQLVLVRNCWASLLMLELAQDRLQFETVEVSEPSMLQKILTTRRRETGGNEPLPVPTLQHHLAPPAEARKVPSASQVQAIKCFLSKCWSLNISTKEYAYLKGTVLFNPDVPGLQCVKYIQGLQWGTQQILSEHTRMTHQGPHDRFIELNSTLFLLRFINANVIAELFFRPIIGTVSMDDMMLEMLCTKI
hgDAF-12 ag – H. glycines DAF-12 receptor agonists, primary screen, cell-based, luminescence, HEK293, GAL4 fusion, UAS-luciferase; AID 687014, 2013; Nuclear hormone receptor DAF-12 (Heterodera glycines), GAL4 fusion; HEK293 GAL4-hgDAF12 UAS-luciferase reporter, agonist luminescence; normalized to butyrate control; 1.8% of 370,000 active; activation, % at 6.8 µM;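 active = activation above a cutoff set at the mean of all screened compounds plus 3 SD, cut at about 10% in these data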;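 note: 0% = DMSO wells and 100% = sodium butyrate wells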
DAX1 inh-2 – DAX1 (NR0B1) inhibitors on StAR promoter, primary screen, cell-based, luminescence, SF-1 (NR5A1), full-length DAX-1; AID 652010, 2013; HEK293T StAR-luciferase reporter, SF-1/DAX-1 repression relief; inhibition, % at 6.8 µM; 1.1% of 370,000 active;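 active = inhibition above the mean over all tested compounds plus 3 SD, cut at about 3.6% in these data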;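 note: 0% = DAX-1 cells with DMSO and 100% = cells lacking DAX-1 with DMSO; higher inhibition means more luminescence from relief of DAX-1 repression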
ssDAF12 agonist – S. stercoralis DAF-12 nuclear receptor activators, primary screen, cell-based, luminescence, HEK293, GRIP1 co-expression, lit1-tk-luc | Nuclear hormone receptor DAF-12 (Strongyloides stercoralis) | HEK293 ssDAF-12/GRIP1 lit1-tk-luc reporter; % of 3 µM dafachronic acid response | activation, % at 6.8 µM | 1% of 370,000 active;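 active = activation above the mean over all tested compounds plus 3 SD, cut at about 0.9% in these data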;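 note: 0% = DMSO-only wells and 100% = 3 µM delta7-dafachronic acid wells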
hgDAF12 conf – H. glycines DAF-12 receptor agonists, confirmation, cell-based, luminescence, HEK293, GAL4-LBD fusion. HEK293 GAL4-hgDAF12 luciferase reporter, agonist mode; percent of butyrate response. 80% of 3,300 active. shares compounds with hgDAF-12 ag. activation, % at 6.8 µM;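 active = mean activation over triplicate wells above the hit cutoff derived from the earlier primary screen, cut at about 11% in these data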;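 note: 0% = DMSO low control and 100% = 2 mM sodium butyrate high control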
LXRb DAF12 ctr – LXR agonists, Gal4 luciferase reporter, confirmation, counter-screen for hgDAF-12 agonist project, cell-based, luminescence, HEK293, H. glycines campaign; shares compounds with hgDAF-12 ag; 24 h; activation, % at 6.8 µM; 3,300 tested, under 10 active; AID 743051, 2013;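 active = mean activation of the triplicate above a set limit carried over from the primary screen, none filed active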
The depositor's hits bear a star; . = not tested or not shown.

SMILES	hcDAF12 agonist	AHR act	DAX1 inh-1	hgDAF-12 ag	DAX1 inh-2	ssDAF12 agonist	hgDAF12 conf	LXRb DAF12 ctr
Cc1ccsc1C(=O)NNC(=O)C1CC=CCC1C(=O)O (configuration not stated)	5.4	16.8	1.7	17.2*	4.2*	1.4*	4.9	0.1
Cc1cccc2c3c([nH]c12)CCN(C)C3	2.7	24.9	0.1	5.5	0.6	-0.6	.	.
Cc1ccc(C(=O)NCCCc2ccccc2)c(Cl)c1	6.5*	5.8	5.1*	14.7*	2.0	0.4	11.4*	0.5
O=C(Nc1ccc(N2CCCC2)c(Cl)c1)c1cccs1	4.8	2.2	0.0	19.9*	4.0*	0.3	18.7*	0.8
CC/C(=N\Nc1nncc2ccccc12)c1ccc(F)cc1	4.2	-11.5	-0.5	15.6*	0.9	0.2	15.9*	0.8
Cc1ccc(/C=C(\C#N)c2nn(-c3ccccc3)c(N)c2C#N)cc1	-3.2	-0.4	-2.3	3.5	-1.0	-0.2	.	.
CCCCNc1ncnc2c1cnn2-c1ccc(Cl)cc1	1.5	-3.8	-1.4	15.9*	1.2	0.4	24.0*	1.1
O=C(NCC(c1ccco1)N1CCCC1)c1sc2cc(F)ccc2c1Cl (configuration not stated)	-0.3	3.8	-1.1	-0.5	0.8	-0.4	.	.
O=C(Nc1ccncc1)c1cccc(F)c1	-1.3	9.1	-1.3	-1.0	-0.6	-1.1	.	.
O=C(NCCc1ccccc1)c1cc(-c2ccco2)on1	5.6*	1.3	1.7	45.9*	2.1	0.6	52.7*	0.6
Cc1[nH]c2ccccc2c1CCC(N)=O	-0.1	2.9	0.8	2.7	-0.9	-1.2	.	.
COc1ccc(-c2cc(C(=O)NCc3ccccc3)no2)cc1OC	-1.6	-3.8	-0.2	19.7*	-0.8	-1.4	-2.1	0.0
CCOC(=O)C1(Cc2ccccc2Cl)CCN(C(=O)CN2CCOC2=O)CC1	2.4	4.5	2.3	16.6*	1.9	0.2	10.2	0.3
CCC(C(=O)c1ccc2ncccc2c1)c1ccccc1 (configuration not stated)	-2.2	-3.7	-1.4	-1.8	-1.0	-2.2	.	.
Cc1cccc2c1N(CCOc1ccccc1Cl)C(=O)C2=O	-0.7	2.2	1.2	-2.3	-0.7	-1.3	.	.
COP(=O)(CN(Cc1ccccc1)C(=S)Nc1c(C)cccc1C)OC	-1.4	-0.7	-0.4	-0.1	-0.7	-1.8	.	.
O=C1[C@H]2CC3CCC2(O3)[C@@H]2OCCCN12 (some centres not stated)	-1.1	-1.7	-0.6	0.7	-0.1	-1.0	.	.
CCOc1ccc(-c2n[nH]c(C(=O)NN)c2C)cc1	2.6	16.8	2.6	16.4*	1.5	-1.4	2.2	0.1
CCOC(=O)C1(Cc2ccc(OC)cc2)CCN(C(=O)c2ccoc2C)CC1	-0.2	2.6	0.6	-0.6	0.9	-1.0	.	.
CCc1ccc(NC2=NCC(c3ccccc3)S2)cc1 (configuration not stated)	4.4	28.4	0.4	13.4*	2.1	-0.8	11.1*	0.5
Nc1ccc2nc(SCc3cccc(F)c3)sc2c1	2.2	8.8	0.1	15.6*	0.2	-0.9	11.5*	0.6
CCOC(=O)Nc1ccc2c(c1)C(=NO)c1ccccc1-2	3.9	.	2.9	18.1*	2.8	0.7	12.6*	0.6
CC(=O)N1CCC(=NNC(=O)c2cccs2)CC1	5.2	20.8	5.3*	14.4*	4.0*	0.3	8.6	0.2
COc1ccc(CNC(=O)Nc2ccc3c(c2)c(=O)n(C)n3Cc2cc(C)cc(C)c2)cc1	-2.3	.	.	2.0	0.5	-1.8	.	.
Cc1ccc(C(=O)COC(=O)c2ccc(O)cc2)cc1	-0.1	1.8	1.8	14.1*	0.9	-0.8	8.5	0.3
SMILES	hcDAF12 agonist	AHR act	DAX1 inh-1	hgDAF-12 ag	DAX1 inh-2	ssDAF12 agonist	hgDAF12 conf	LXRb DAF12 ctr
Cc1ccccc1-c1nc2cc(N)ccc2o1	3.5	4.3	1.5	14.6*	3.2	-0.9	13.3*	0.7
COc1ccc(CCNC(=O)C2CC(c3ccccc3C(F)(F)F)=NO2)cc1 (configuration not stated)	-1.7	1.2	-0.2	0.0	0.2	-1.6	.	.
O=C1/C(=C\c2ccncc2)CCc2ccccc21	0.3	2.2	-0.3	2.7	-0.4	-1.3	.	.
CCC(=O)Nc1nnc(Sc2ccc(N(C)C)cc2)s1	0.0	14.1	1.1	-0.3	-0.6	-0.9	.	.
CCOC(=O)c1sc(NC(=S)NC(=O)c2ccccc2)nc1C	5.9*	23.5	1.5	16.1*	2.6	-0.4	12.3*	0.3
Cc1ccc(-c2noc(C3CCCN(C(=O)c4cccc(F)c4)C3)n2)cc1 (configuration not stated)	-2.8	-1.0	-1.6	-1.2	-0.6	-1.8	.	.
COC(=O)c1cn(C(=O)c2cccc(Br)c2)c2ccccc12	-2.4	5.6	-1.3	-2.9	0.0	-1.4	.	.
Nc1ccc2nc(CCc3ccccc3)[nH]c2c1	2.7	15.7	1.0	2.1	-0.2	-1.0	.	.
Cc1nc2ccc(C(=O)Nc3ccc4nc[nH]c4c3)cc2[nH]1	-2.6	18.4	-0.6	-0.5	-0.5	-1.3	.	.
COc1cccc2c1C(=N)c1c(O)c3c(c(O)c1C2=O)CC(O)(C(C)=O)CC3OC1CC(N)C(O)C(C)O1 (configuration not stated)	.	.	-3.6	.	.	.	.	.
O=C(c1ccc(F)cc1)N1CCN(c2ncccn2)CC1	-2.1	-2.2	1.0	-3.8	-0.6	-1.2	.	.
Cc1ccccc1S(=O)(=O)Nc1nc2ccccc2nc1Cl	-0.3	0.7	0.0	1.4	1.0	-0.6	.	.
COc1cccc(C(=O)Nc2nc3ccccc3s2)c1	6.3*	33.2	2.6	16.9*	3.4	2.4*	20.2*	1.0
